# VP16 counter = VP16 counterscreen qHTS for inhibitors of ROR gamma transcriptional activity; Drosophila S2 Gal4-VP16 UAS-luciferase, luminescence, 20 h; Potency, µM (top dose mostly 53.6 µM), inactives show at the highest dose activity, negative = inhibition, usual class: inhibitors; 310,000 compounds, 3.5% hits;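 further: Gal4-VP16 expression switched on by copper sulfate through the metallothionein promoter; potency means the concentration at half of the fitted maximal effect; nearly all actives have a fitted effect of over 50% in size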
# PKM2 act = qHTS Assay for Activators of Human Muscle isoform 2 Pyruvate Kinase | AID 1631, 2009 | purified PKM2, Kinase-Glo ATP luminescence, activation; response scale: 0% is enzyme alone, no compound | Pyruvate kinase PKM (Homo sapiens), P14618 | 260,000 compounds, 0.34% hits | Potency, µM (top dose mostly 57.5 µM), inactives show top-dose activation, hits mostly activators; further: potency means the concentration at half of the fitted maximal effect; nearly all actives have a fitted effect of over 55% in size
#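 Purified hPK-M2 (>95%) run at intermediate activity with 0.1 mM ADP and 0.5 mM PEP in 50 mM imidazole pH 7.2, KCl, MgCl2; 1 h room temperature. ATP formed read by Kinase-Glo luminescence; normalized to uninhibited and no-enzyme controls.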
# RORg inh = qHTS for inhibitors of ROR gamma transcriptional activity; Nuclear receptor ROR-gamma (Mus musculus), P51450; Drosophila S2 Gal4-RORgamma UAS-luciferase reporter, 20 h; Potency, µM (top dose mostly 53.6 µM), inactives show at the highest dose activity change, negative = inhibition, hits mostly inhibitors; 310,000 compounds, 5.4% hits; AID 2551, 2010; further: potency means the concentration at half of the fitted maximal effect; nearly all actives have a fitted effect of over 60% in size
# Target sequence (P51450 whole entry, looked up, the tested form may be a part): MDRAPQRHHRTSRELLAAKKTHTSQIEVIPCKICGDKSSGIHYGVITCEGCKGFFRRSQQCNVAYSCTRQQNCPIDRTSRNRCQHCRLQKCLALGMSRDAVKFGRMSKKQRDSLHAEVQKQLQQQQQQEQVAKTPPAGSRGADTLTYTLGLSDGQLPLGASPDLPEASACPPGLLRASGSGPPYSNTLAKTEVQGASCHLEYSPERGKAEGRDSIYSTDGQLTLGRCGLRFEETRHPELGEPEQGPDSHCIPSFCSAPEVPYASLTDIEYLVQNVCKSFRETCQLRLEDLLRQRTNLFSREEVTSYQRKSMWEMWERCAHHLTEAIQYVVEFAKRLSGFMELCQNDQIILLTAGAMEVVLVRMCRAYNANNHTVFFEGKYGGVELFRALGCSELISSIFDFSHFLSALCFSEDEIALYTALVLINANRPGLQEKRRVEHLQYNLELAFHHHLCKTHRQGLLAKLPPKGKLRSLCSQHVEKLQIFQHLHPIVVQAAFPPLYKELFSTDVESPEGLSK
#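 Read-out: Photinus luciferase luminescence; inhibitors lower reporter signal. Insect Schneider cells with Gal4-ROR gamma fusion under metallothionein promoter, UAS reporter; 700 uM final copper sulfate induction, 20 hr, ambient temperature.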
# CtBP-E1A inh = qHTS Assay for Inhibitors of the CtBP/E1A Interaction; AlphaScreen GST-E1A/His-CtBP binding, 1536-well; active compounds read low; activity change, % (test concentration not listed); 340,000 compounds, 0.49% hits; in the data active means activity change below about -65%; inconclusive means mostly about -30% to -63%
#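 AlphaScreen with 125 nM GST-E1A and 125 nM His-CtBP (5X stocks) in Tris pH 8.0, 300 mM NaCl, BSA, Tween 20, TCEP. Compounds preincubated 2 h at 37 deg C, then glutathione donor/nickel acceptor beads added for 1 h at 37 deg C in dark.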
# Six1-Eya2 blk = qHTS Assay for Inhibitors of the Six1/Eya2 Interaction. AlphaScreen GST-Six1/His-Eya2 binding, biochemical; active compounds read low. activity change, % (concentration not given with the values). 360,000 compounds, 0.56% hits. AID 651725, 2012; in the data active means activity change below about -65%; inconclusive means mostly about -30% to -63%
#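 AlphaScreen with GST-Six1 and His-Eya2 (5X mix: 250 nM and 500 nM), glutathione donor and nickel acceptor beads; buffer 50 mM Tris pH 8.0, 300 mM NaCl, 1 mM TCEP; 1 h at 37 C in the dark.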
# Starred values were filed as active, the others as inactive; ? = inconclusive; . = not tested or not shown; [ ] = dose if it differs, or a comment. Rows were chosen to be rich in hits. Some 5.6% of all compounds tested hit in one or more screens of this group. Unless noted, the call rests on the fitted dose curve; in most records, active means well fitted curve in the direction sought with a large enough effect; inconclusive means small, poorly fitted or top-dose-only effect, or another doubt; inactive means no such curve, though single readings can be large; an effect the other way counts as inactive or inconclusive. On the % scale 0 is the no-effect control and ±100 the full control effect.
SMILES,VP16 counter,PKM2 act,RORg inh,CtBP-E1A inh,Six1-Eya2 blk
Cc1ccc(C)c(C(=O)Nc2cc(C)nn2-c2nc(C)cc(C)n2)c1,?,5%,0.5µM*,-16,-4
O=c1[nH][nH]c(=S)n1C1CCCCC1,?,-77%,11µM*,1,4
CCCCN(C)CCCNC(=O)c1cc(=O)[nH]c2ccc(S(=O)(=O)N3CCCCC3C)cc12 (stereo not drawn),-4%,5%,-10%,.,4
Cc1nnc(-c2ccccc2)nc1N(C)C,-10%[10 µM],-3%,1%,1,-8
CC(=O)Nc1nc2ccccc2[nH]1,17%,-2%,-10%,.,-1
O=C(/C=C/c1ccco1)Nc1ccccc1N1CCOCC1,?,4%,43%,7,0
COc1ccccc1NC(=S)NCC1CCCO1 (stereo not drawn),?,4%,?,-21,4
COc1ccccc1C=NN1C(=O)CSC1=S,.,.,.,?,-27
CC(=C/c1ccccc1)/C=N/Nc1nc(N2CCCCC2)nc(N2CCCCC2)n1,-13%,3%,-25%,-1,-2
Cc1cccc2sc(N(CCCN(C)C)C(=O)c3ccc(S(=O)(=O)N4CCc5ccccc5C4)cc3)nc12,11µM*,7%,?,-18,8
O=C(COc1cccc(Cl)c1Cl)NC1CC1,.,.,.,.,4
CC(C)=CCN1CCN(Cc2cccn2-c2ccccn2)CC1CCO (stereo not drawn),1%,-4%,?,-4,-9
N#CC1=C(c2ccccc2)/C(=C/c2ccccc2)OC1=O,2.2µM*,16%,3.5µM*,5,3
CCOc1ccc(/C=N/NC(=O)c2nnn(-c3nonc3N)c2-c2ccc(OCC)cc2)cc1,?,0%,?,2,-6
C/C(=N\NC(=O)c1cccc(S(=O)(=O)N2CCCC2)c1)c1cccs1,?,-11%,13µM*,12,2
COc1ccccc1C(=O)NCCC(=O)NCC(c1ccco1)N1CCCC1 (stereo not drawn),.,.,.,-8,7
O=C(CSCc1nc2c(nnn2Cc2ccc(F)cc2)c(=O)[nH]1)Nc1cccc(C(F)(F)F)c1,-8%,0%,-10%,4,-2
CS(=O)(=O)c1ccc(Sc2nc3ccccc3[nH]2)c([N+](=O)[O-])c1,?,3%,?,-11,-11
S=C(NCc1ccco1)N/N=C/c1ccc(Cl)cc1,5.6µM*,2%,2.5µM*,-9,-11
O=C(N=Nc1c(O)n(Cc2ccccc2)c2ccccc12)c1ccc(O)cc1,-26%,-4%,?,-19,?
Cc1ccsc1C(=O)Nc1nccs1,?,-17%,11µM*,2,2
Cc1nn(-c2ccccc2)c(C)c1C(=O)N1CCN(S(=O)(=O)c2ccccc2)CC1,.,.,.,-4,4
COc1ccccc1N1CCN(C2=Nc3cccc4cccc2c34)CC1,?,7%,16µM*,?,?
COc1cc(CN2CCc3ccccc3C2)ccc1O,3.5µM*,-2%,5.6µM*,.,6
Cc1ccc(C(NC(=O)C(C)C)c2cc([N+](=O)[O-])c3cccnc3c2O)cc1 (stereo not drawn),?,19%,2.2µM*,-96*,-88*
SMILES,VP16 counter,PKM2 act,RORg inh,CtBP-E1A inh,Six1-Eya2 blk
CC(C(=O)O)n1cc(Cl)cn1 (stereo not drawn),3%,-4%,-24%,-7,13
CCN(CC)CCn1c(=S)[nH]c2ccccc2c1=O,6%,4%,-35%,-10,0
Cc1c(C(=O)NCCC#N)sc(=O)n1Cc1ccccc1F,.,.,.,0,-2
COc1ccc(CNC(=O)COC(=O)c2cc(C)oc2C)cc1,.,.,.,1,-2
CC(=O)NC(=S)c1c(N)n(Cc2ccccc2)c(=O)n(C)c1=O,2.8µM*,17%,2.8µM*,.,.
COc1ccccc1Nc1nc(N)nc(CN2CCC(C)CC2)n1,-6%[10 µM],0%,?,-13,-17
COc1cccc(C(=O)Nc2nnc(-c3ccc(Cl)cc3)o2)c1,1.6µM*,1%,?,-4,-10
O=C(NC1CCN(C(=O)N2c3ccccc3Sc3ccccc32)CC1)c1ccccc1F,3.5µM*,4%,?,-9,-15
Cc1sc(NC(=O)CSC2=NCCS2)nc1-c1ccccc1,-3%,-11%,-25%,-3,-8
C/C(=N\NC(=O)Cc1ccccc1)c1ccc(Cl)s1,2%,-8%,2%,-2,2
N#CC1(NC(=O)CN2C(=O)c3ccc([N+](=O)[O-])cc3C2=O)CCCCC1,.,.,.,-7,6
COCCCNC(=S)N/N=C/c1ccc(N(C)C)cc1Cl,13µM*,-3%,2.2µM*,-3,-9
O=C(O)CNC(=O)CC1S/C(=N/N=C2\CSC(=O)N2)NC1=O (stereo not drawn),8%,-4%,-20%,.,-93*
CC(=O)NCCNc1nc2cc(-c3cnn(CCC(C)C)c3)sc2c(=O)n1C,.,.,.,-6,-7
COc1ccc(-n2c(-c3ccc(Br)cc3)n[nH]c2=S)cc1,2.5µM*,0%,2.2µM*,8,-8
S=C(NCc1cccs1)Nc1ccccc1,?,1%,10µM*,-1,-3
Cc1c[n+]([O-])cc(C)c1[N+](=O)[O-],.,.,.,3,12
Cn1ccnc1SCC(=O)Nc1ccc([N+](=O)[O-])cn1,.,14%,.,0,1
O=C(N/N=C/c1ccccc1)c1cccc2ccccc12,.,.,.,2,17
Cc1ccc(S(=O)(=O)N(C)C)cc1NC(=O)COC(=O)CNC(=O)c1cccs1,.,.,.,-13,6
COc1ccc(-n2ncc3c(N(C)C4CCCCC4)ncnc32)cc1,8.9µM*,-9%,0.25µM*,1,1
Cc1cc(/C=N/n2cnnc2)c(C)n1-c1ccc(Cl)cc1,-14%,-7%,23%,-4,-3
CCn1c(-c2sc(-c3ccccc3)nc2C)n[nH]c1=S,?,-6%,3.5µM*,1,0
Cc1cccc(C)c1NC(=S)N1CCC(c2ccccc2)C1 (stereo not drawn),35µM*,-7%,16µM*,-5,2
O=C(c1ccc2c(c1)OCCO2)N1CCCC(CNS(=O)(=O)c2cccs2)C1 (stereo not drawn),2%,-9%,5%,-1,5
CCCNc1nc(N)nc(-c2cc(Cl)ccc2OC)n1,19%,0%,14%,1,-11
COc1ccc(C(=O)N[C@H](C(=O)NC2CCCCC2)C(C)C)cc1,.,.,.,0,0
CC1=NN(c2nc(-c3ccc(F)cc3)cs2)C(=O)C1,-8%,3%,13µM*,-2,-12

# Bioassay records (PubChem BioAssay)
